Test results from ChEMBL document CHEMBL2218924, “A broad activity screen in support of a chemogenomic map for kinase signalling research and drug discovery” (Biochem J, 2013).

Key:
[1] = target: Tyrosine-protein kinase Fer (Homo sapiens) (UniProt P16591); settings: at 10 µM
[2] = target: Tyrosine-protein kinase Fes/Fps (Homo sapiens) (UniProt P07332); settings: at 1 µM
[3] = target: Tyrosine-protein kinase Fgr (Homo sapiens) (UniProt P09769); settings: at 1 µM
[4] = target: Tyrosine-protein kinase Fgr (Homo sapiens) (UniProt P09769); settings: at 10 µM
[5] = target: Vascular endothelial growth factor receptor 1 (Homo sapiens) (UniProt P17948); settings: at 1 µM
[6] = target: Vascular endothelial growth factor receptor 1 (Homo sapiens) (UniProt P17948); settings: at 10 µM
[7] = target: Receptor-type tyrosine-protein kinase FLT3 (Homo sapiens) (UniProt P36888); settings: at 1 µM
[8] = target: Receptor-type tyrosine-protein kinase FLT3 (Homo sapiens) (UniProt P36888); settings: at 10 µM
[9] = target: Vascular endothelial growth factor receptor 3 (Homo sapiens) (UniProt P35916); settings: at 1 µM
[10] = target: Vascular endothelial growth factor receptor 3 (Homo sapiens) (UniProt P35916); settings: at 10 µM
[11] = target: Macrophage colony-stimulating factor 1 receptor (Homo sapiens) (UniProt P07333); settings: at 1 µM
[12] = target: Macrophage colony-stimulating factor 1 receptor (Homo sapiens) (UniProt P07333); settings: at 10 µM
[13] = target: Tyrosine-protein kinase Fyn (Homo sapiens) (UniProt P06241); settings: at 1 µM
[14] = target: Tyrosine-protein kinase Fyn (Homo sapiens) (UniProt P06241); settings: at 10 µM
[15] = target: T1, Mitogen-activated protein kinase kinase kinase kinase 2 (Homo sapiens) (UniProt Q12851); settings: at 1 µM
T1 sequence (whole entry): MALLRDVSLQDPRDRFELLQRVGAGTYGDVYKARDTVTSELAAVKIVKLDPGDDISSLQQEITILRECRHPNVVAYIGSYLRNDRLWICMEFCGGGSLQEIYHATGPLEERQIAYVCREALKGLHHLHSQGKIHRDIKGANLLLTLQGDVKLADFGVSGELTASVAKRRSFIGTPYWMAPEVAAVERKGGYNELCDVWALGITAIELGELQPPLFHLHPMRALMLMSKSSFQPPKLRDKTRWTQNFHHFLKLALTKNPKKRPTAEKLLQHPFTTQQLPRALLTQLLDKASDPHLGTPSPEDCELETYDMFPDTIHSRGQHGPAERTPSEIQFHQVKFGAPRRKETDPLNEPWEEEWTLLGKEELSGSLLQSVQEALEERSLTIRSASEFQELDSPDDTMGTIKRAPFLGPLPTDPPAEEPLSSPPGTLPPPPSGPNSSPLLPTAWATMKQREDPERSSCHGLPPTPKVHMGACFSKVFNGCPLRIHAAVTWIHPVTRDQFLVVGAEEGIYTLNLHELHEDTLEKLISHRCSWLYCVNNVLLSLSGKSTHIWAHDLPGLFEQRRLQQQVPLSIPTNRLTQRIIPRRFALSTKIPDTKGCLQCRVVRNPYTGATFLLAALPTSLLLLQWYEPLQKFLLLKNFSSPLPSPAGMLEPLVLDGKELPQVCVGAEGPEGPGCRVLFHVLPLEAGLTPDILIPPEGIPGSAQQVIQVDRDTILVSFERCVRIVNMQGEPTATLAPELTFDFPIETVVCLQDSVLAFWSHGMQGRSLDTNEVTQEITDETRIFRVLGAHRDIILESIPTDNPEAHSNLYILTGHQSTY

[16] = target: T1, Mitogen-activated protein kinase kinase kinase kinase 2 (Homo sapiens); settings: at 10 µM
[17] = target: G protein-coupled receptor kinase 5 (Homo sapiens) (UniProt P34947); settings: at 10 µM
[18] = target: G protein-coupled receptor kinase 6 (Homo sapiens) (UniProt P43250); settings: at 10 µM
[19] = target: T2, Rhodopsin kinase GRK7 (Homo sapiens) (UniProt Q8WTQ7); settings: at 1 µM
T2 sequence (whole entry): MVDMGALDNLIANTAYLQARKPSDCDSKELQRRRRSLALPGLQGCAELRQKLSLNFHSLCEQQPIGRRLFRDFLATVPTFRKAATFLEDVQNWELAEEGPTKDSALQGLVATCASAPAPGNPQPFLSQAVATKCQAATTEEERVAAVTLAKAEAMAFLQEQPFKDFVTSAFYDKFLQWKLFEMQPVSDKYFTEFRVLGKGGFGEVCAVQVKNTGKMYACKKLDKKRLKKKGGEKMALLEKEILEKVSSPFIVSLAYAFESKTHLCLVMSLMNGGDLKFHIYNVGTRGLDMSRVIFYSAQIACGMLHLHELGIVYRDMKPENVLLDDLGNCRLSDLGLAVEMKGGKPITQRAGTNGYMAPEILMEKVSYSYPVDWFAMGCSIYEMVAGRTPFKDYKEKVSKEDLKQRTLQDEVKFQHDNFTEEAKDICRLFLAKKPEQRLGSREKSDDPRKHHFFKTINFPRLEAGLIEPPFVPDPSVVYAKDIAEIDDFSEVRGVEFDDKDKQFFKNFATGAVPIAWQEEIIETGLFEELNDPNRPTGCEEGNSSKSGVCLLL

[20] = target: Tyrosine-protein kinase Fes/Fps (Homo sapiens) (UniProt P07332); settings: at 10 µM

G protein-coupled receptor kinase 6 (Homo sapiens), sequence (P43250 whole entry, looked up): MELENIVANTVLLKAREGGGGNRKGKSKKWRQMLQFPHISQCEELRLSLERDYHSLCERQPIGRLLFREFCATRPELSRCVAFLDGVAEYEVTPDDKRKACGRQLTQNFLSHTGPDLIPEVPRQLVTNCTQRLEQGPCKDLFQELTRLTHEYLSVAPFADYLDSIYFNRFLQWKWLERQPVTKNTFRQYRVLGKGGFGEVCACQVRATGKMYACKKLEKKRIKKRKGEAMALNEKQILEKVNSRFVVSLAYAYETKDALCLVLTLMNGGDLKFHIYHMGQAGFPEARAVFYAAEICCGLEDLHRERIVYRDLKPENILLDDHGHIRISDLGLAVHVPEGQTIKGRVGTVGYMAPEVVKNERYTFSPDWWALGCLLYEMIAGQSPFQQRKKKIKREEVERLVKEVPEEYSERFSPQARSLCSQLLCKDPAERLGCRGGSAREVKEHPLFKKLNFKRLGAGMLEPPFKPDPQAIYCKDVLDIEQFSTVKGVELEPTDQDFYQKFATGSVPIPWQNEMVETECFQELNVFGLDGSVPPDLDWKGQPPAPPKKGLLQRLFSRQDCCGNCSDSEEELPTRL
Vascular endothelial growth factor receptor 1 (Homo sapiens), sequence (P17948 whole entry): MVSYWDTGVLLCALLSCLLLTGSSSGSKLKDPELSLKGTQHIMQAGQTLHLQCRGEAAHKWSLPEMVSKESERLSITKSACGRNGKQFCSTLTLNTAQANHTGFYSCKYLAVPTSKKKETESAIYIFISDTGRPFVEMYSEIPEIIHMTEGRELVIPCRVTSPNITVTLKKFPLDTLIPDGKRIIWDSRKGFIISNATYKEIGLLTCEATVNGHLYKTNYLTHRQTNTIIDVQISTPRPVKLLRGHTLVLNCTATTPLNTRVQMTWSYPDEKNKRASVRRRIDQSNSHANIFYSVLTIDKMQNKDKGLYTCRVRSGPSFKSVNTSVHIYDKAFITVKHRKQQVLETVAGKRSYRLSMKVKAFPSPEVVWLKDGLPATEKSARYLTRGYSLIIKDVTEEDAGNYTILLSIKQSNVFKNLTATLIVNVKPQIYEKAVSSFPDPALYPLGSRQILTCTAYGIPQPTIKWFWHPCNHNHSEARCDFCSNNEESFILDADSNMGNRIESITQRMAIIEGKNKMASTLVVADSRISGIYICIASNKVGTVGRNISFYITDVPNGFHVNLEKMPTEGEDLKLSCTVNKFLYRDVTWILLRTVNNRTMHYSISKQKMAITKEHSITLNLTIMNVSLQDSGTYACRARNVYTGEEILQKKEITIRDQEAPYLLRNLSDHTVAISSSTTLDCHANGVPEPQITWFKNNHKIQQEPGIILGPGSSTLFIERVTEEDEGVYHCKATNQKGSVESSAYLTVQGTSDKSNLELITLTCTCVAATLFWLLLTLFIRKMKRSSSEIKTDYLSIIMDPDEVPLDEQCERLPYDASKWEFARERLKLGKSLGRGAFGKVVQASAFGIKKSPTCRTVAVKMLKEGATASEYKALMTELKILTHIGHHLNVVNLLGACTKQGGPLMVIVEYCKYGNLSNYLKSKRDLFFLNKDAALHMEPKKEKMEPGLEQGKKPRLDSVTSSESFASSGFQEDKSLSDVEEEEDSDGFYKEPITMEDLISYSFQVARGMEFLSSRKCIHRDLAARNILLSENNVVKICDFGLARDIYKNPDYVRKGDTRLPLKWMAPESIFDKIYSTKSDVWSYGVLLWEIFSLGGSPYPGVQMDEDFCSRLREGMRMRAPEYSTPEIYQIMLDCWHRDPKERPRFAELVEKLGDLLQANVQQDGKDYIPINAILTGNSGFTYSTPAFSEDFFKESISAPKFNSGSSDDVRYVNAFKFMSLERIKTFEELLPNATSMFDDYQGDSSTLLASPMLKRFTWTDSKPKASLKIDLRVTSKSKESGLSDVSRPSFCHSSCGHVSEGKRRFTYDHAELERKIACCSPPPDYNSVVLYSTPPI
Tyrosine-protein kinase Fer (Homo sapiens), sequence (P16591 whole entry, looked up): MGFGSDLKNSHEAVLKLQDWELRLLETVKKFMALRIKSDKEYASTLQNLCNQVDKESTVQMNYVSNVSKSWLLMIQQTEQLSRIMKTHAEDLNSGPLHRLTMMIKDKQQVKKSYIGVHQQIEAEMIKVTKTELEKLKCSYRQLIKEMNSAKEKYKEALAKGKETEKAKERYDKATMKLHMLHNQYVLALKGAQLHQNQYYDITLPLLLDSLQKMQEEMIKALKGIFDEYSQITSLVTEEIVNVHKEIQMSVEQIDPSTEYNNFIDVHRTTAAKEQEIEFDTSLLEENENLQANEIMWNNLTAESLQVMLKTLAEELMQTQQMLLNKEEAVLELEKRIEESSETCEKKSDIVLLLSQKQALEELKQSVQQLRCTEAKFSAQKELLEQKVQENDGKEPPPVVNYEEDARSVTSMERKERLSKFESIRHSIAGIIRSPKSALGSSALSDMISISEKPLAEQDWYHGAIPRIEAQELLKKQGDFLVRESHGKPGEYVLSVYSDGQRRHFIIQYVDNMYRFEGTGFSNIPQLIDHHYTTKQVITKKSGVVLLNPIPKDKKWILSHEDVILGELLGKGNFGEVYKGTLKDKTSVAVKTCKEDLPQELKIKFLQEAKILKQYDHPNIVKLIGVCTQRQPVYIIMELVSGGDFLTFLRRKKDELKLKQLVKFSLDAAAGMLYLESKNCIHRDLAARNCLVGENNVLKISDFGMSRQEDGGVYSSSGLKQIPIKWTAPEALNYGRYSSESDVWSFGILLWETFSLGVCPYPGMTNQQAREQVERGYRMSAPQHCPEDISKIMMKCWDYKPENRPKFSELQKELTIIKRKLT
Tyrosine-protein kinase Fgr (Homo sapiens), sequence (P09769 2-529 limits assumed): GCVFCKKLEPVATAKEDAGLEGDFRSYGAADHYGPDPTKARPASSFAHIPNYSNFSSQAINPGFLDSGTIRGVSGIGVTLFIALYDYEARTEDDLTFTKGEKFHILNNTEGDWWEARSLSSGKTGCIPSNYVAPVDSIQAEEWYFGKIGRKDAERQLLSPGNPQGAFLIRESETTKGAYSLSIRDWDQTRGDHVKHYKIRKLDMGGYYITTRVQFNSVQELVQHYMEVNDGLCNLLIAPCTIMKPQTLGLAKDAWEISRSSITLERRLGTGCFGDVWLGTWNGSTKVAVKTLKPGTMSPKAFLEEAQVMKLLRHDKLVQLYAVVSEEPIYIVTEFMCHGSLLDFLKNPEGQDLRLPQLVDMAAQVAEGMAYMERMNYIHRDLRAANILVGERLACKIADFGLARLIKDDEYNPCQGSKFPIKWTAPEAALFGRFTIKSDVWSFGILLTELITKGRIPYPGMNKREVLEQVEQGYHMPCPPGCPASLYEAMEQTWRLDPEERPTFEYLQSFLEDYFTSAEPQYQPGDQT
Tyrosine-protein kinase Fes/Fps (Homo sapiens), sequence (P07332 whole entry): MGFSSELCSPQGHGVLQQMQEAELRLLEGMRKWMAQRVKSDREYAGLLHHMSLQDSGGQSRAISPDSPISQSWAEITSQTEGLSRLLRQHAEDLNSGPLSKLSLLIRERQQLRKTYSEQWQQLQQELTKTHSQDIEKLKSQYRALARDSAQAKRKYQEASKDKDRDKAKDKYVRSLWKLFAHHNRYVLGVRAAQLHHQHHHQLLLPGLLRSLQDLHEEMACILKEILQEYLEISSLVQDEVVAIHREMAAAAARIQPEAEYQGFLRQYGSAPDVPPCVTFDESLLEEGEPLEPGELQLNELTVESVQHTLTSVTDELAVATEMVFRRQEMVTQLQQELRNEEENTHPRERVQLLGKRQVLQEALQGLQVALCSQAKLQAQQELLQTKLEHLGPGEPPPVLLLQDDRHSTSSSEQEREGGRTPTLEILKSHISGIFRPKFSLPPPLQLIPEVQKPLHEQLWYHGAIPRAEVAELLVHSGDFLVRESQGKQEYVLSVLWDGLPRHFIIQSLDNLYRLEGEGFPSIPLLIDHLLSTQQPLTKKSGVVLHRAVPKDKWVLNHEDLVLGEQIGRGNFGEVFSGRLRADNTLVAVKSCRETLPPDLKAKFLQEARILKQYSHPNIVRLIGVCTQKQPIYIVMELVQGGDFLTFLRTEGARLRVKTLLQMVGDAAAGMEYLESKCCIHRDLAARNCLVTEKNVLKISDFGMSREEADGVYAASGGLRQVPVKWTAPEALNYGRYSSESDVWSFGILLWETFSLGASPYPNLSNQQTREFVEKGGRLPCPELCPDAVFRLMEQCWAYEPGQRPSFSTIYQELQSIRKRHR
Tyrosine-protein kinase Fyn (Homo sapiens), sequence (P06241 2-537 limits assumed): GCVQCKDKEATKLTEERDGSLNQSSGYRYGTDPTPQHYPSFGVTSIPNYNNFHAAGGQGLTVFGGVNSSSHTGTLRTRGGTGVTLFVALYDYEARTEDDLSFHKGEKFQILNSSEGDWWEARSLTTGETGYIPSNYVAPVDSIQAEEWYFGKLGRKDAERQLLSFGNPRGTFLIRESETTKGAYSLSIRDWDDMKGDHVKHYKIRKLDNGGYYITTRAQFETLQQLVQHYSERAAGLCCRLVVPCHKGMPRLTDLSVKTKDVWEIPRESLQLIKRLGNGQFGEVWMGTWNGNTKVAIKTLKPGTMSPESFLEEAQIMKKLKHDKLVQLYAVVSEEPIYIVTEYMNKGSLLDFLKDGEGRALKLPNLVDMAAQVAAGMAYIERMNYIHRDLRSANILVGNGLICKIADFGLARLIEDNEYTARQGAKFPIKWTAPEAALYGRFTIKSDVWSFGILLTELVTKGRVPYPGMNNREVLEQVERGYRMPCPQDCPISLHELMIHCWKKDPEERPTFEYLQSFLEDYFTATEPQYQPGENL

Structure (SMILES)	residual activity [1]	residual activity [2]	residual activity [3]	residual activity [4]	residual activity [5]	residual activity [6]	residual activity [7]	residual activity [8]	residual activity [9]	residual activity [10]	residual activity [11]	residual activity [12]	residual activity [13]	residual activity [14]	residual activity [15]	residual activity [16]	residual activity [17]	residual activity [18]	residual activity [19]	residual activity [20]
CO[C@H]1[C@@H](OC)C[C@H](C)[C@@H](OC)C2=CC(=O)C=C(NC(=O)/C(C)=C/C=C/[C@H](OC)[C@@H](OC(N)=O)/C(C)=C/[C@@H]1C)C2=O	99%	111%	99%	100%	86%	95%	85%	76%	92%	89%	131%	112%	88%	96%	92%	81%	102%	89%	100%	
Cc1cncc2cccc(S(=O)(=O)N3CCCN(C(=O)CN)C[C@H]3C)c12			99%	53%	82%	63%	100%	86%	78%	51%	73%	78%	93%	78%	82%	46%	68%	51%	79%	
CN(C)CCCn1cc(C2=C(c3c[nH]c4ccccc34)C(=O)NC2=O)c2ccccc21	81%	125%		55%							50%	30%	102%	70%	75%	22%	9%	32%	58%	14%
CCN(CC)C(=O)c1ccc(Nc2nc(OCC3CCCCC3)c3nc[nH]c3n2)cc1	6%	61%	55%	7%	33%	2%	5%	1%	0%	0%	1%	2%	35%	5%	33%	3%			97%	9%
CO[C@@H]1[C@H](N(C)C(=O)c2ccccc2)C[C@H]2O[C@]1(C)n1c3ccccc3c3c4c(c5c6ccccc6n2c5c31)C(=O)NC4	14%	15%	7%	4%	4%	1%			1%	3%	0%	1%	6%	10%	4%	0%	74%	70%	8%	9%
c1ccc(-c2n[nH]cc2-c2ccnc3ccccc23)nc1		107%	90%	51%	36%	7%	48%	23%	37%	10%	71%	76%	94%	22%	43%	27%	103%	87%	93%	80%
CC[n+]1c(/C=C/N(C)c2ccccc2)n(-c2ccccc2)c2ccc(-c3nc4ccccc4s3)cc21	59%	121%	98%	88%	105%	83%	77%	26%	89%	52%	93%	71%	101%	60%	103%	73%	91%	93%	112%	105%
Nc1n[nH]c2nnc(-c3c(-c4ccccc4)nn4ccccc34)cc12	66%	85%	86%	50%	71%	23%	72%	22%	76%	23%	67%	28%	71%	52%	67%	24%	99%	89%	83%	86%
Cn1nc2c3c(cccc31)C(=O)c1ccccc1-2	76%	98%	98%	89%	75%	52%	50%	20%	57%	16%	72%	51%	65%	3%	60%	19%	98%		92%	94%
Cc1nc(-c2ccccc2)c(-c2ccncc2)o1	105%	108%	95%	92%	89%	60%	69%	28%	-1%	0%	90%	86%	90%	69%	91%	77%	107%	97%	105%	120%
Cc1ccc(S(=O)(=O)/C=C/C#N)cc1	99%	97%	108%	105%	96%	100%		89%	98%	89%	84%	89%	88%	100%	90%	89%	101%	94%	95%	108%
c1ccc2c(-c3ccncc3)c[nH]c2c1	97%	111%		91%	85%	63%	107%	78%	91%	60%	110%	92%	89%	78%	86%	50%	97%	83%	96%	72%
COc1cc2ncnc(Nc3ccc(Oc4ccccc4)cc3)c2cc1OC	76%	102%	7%	2%	18%	4%	39%	11%	7%	0%	49%	53%	2%	0%			104%	88%	103%	90%
O=[N+]([O-])c1ccc(-c2nc(-c3ccc(F)cc3)c(-c3ccncc3)[nH]2)cc1		100%	103%	96%	77%	46%	104%	90%	78%	71%	81%	54%	82%	70%	99%	91%	105%	94%	108%	116%
O=Nc1c(-c2c(O)[nH]c3ccccc23)[nH]c2ccccc12	53%	72%	8%	1%	1%	0%	1%	0%	-1%	1%	15%	8%	5%	0%	13%	1%	58%	80%	73%	30%
Oc1ccc(-c2nc(-c3ccc(F)cc3)c(-c3ccncc3)[nH]2)cc1	93%	107%	93%	40%	83%	26%	87%	85%	90%	29%	79%	58%	83%	27%	106%	87%	100%	97%	121%	99%
COc1cc2ncnc(N3CCN(C(=O)Nc4ccc(Oc5ccccc5)cc4)CC3)c2cc1OC	88%	98%	96%	97%	56%	21%	37%	18%	31%	7%	7%	2%	84%	82%	80%	69%	93%	82%	80%	86%
